From PubChem BioAssay (NCI)
The panel holds about 83,000 compounds, 20% with a hit somewhere; the sample as a whole holds those more often.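 Values shown are percent growth following 48 h exposure of cells in 96-well plates to a single concentration of compound; below 10 was considered active.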 Active and inactive are the calls of the source.

Experiments:
Assay in all cases: NCI-60 one-dose screen, 48 h (100 = growth as untreated, 0 = no growth, -100 = all killed)
Settings in all cases: 10 µM unless noted
SR leukemia = tested on: SR leukemia
OVCAR-8 ovarian = tested on: OVCAR-8 ovarian
OVCAR-5 ovarian = tested on: OVCAR-5 ovarian
OVCAR-4 ovarian = tested on: OVCAR-4 ovarian
SK-OV-3 ovarian = tested on: SK-OV-3 ovarian
IGROV1 ovarian = tested on: IGROV1 ovarian
OVCAR-3 ovarian = tested on: OVCAR-3 ovarian
HS 578T breast = tested on: HS 578T breast
NCI/ADR-RES ovarian = tested on: NCI/ADR-RES ovarian

Measured: growth

CCOC(=O)C1=C(N)Oc2c(sc3c(CC)cccc23)C1c1ccc(F)cc1 (stereo unspecified)
inactive: SR leukemia 27.2% | OVCAR-8 ovarian 45.2% | OVCAR-5 ovarian 56.2% | OVCAR-4 ovarian 58.7% | SK-OV-3 ovarian 50.6% | IGROV1 ovarian 29.3% | HS 578T breast 23.9% | NCI/ADR-RES ovarian 32.2%
active: OVCAR-3 ovarian -6.19%

O=C(Nc1ccc(Br)cc1F)c1cc(Br)ccc1O
inactive: OVCAR-8 ovarian 11.6% | OVCAR-5 ovarian 25.3% | OVCAR-4 ovarian 22.4% | SK-OV-3 ovarian 12% | IGROV1 ovarian 15.3%
active: SR leukemia 4.87% | OVCAR-3 ovarian 5.37% | HS 578T breast 4.22% | NCI/ADR-RES ovarian 7.36%

O=C(N/N=C/[C@H](O)[C@@H](O)[C@@H](O)[C@H](O)CO)c1ccc(NC(=O)c2cccnc2)cc1
inactive: SR leukemia 103% | OVCAR-8 ovarian 105% | OVCAR-5 ovarian 106% | OVCAR-4 ovarian 102% | SK-OV-3 ovarian 108% | IGROV1 ovarian 110% | OVCAR-3 ovarian 120% | HS 578T breast 108% | NCI/ADR-RES ovarian 106%

O=C1c2cccc3cccc(c23)C(=O)N1Nc1nc(N2CCOCC2)nc(N2CCN(c3ccccc3)CC2)n1
inactive: SR leukemia 23.7% | OVCAR-8 ovarian 71.6% | OVCAR-5 ovarian 83.8% | OVCAR-4 ovarian 79.9% | SK-OV-3 ovarian 54.8% | IGROV1 ovarian 32.9% | OVCAR-3 ovarian 11.2% | HS 578T breast 42.9% | NCI/ADR-RES ovarian 37.8%

CS(=O)(=O)Nc1cc(-c2ccc3ncnc(Nc4cccc(Cl)c4F)c3c2)cnc1Cl
inactive: SR leukemia 43.5% | OVCAR-8 ovarian 60.8% | OVCAR-5 ovarian 38.3% | OVCAR-4 ovarian 77.2% | SK-OV-3 ovarian 30.5% | OVCAR-3 ovarian 25% | NCI/ADR-RES ovarian 86.9%
active: IGROV1 ovarian -8.72% | HS 578T breast -3.32%

Cc1cc(C)c(-c2c(N)cc(Br)cc2Br)c(N)c1
inactive: SR leukemia 24.9% | OVCAR-8 ovarian 83.8% | OVCAR-5 ovarian 84.9% | OVCAR-4 ovarian 74.3% | SK-OV-3 ovarian 31.7% | IGROV1 ovarian 63.9% | OVCAR-3 ovarian 65% | HS 578T breast 66.4% | NCI/ADR-RES ovarian 54.5%

CC1=C([Se]CC(OC(=O)[C@@H](CSSC(C)(C)C)NC(=O)OC(C)(C)C)C(=O)NC(C)(C)C)C(=O)c2ccccc2C1=O (stereo partly specified)
active: OVCAR-8 ovarian -73.7% | OVCAR-5 ovarian -75.8% | OVCAR-4 ovarian -92.9% | SK-OV-3 ovarian -100% | IGROV1 ovarian 8.36% | OVCAR-3 ovarian -99.2% | HS 578T breast -11.2% | NCI/ADR-RES ovarian -78.9%
inactive: SR leukemia 22%

CCn1cnc2c1c(=O)[nH]c(=O)n2CC1CCC(CNS(=O)(=O)c2ccc(OC3CCOCC3)c(F)c2)CC1 (stereo unspecified)
inactive: SR leukemia 49.6% | OVCAR-8 ovarian 60.5% | OVCAR-5 ovarian 64.1% | OVCAR-4 ovarian 42% | SK-OV-3 ovarian 31.9% | IGROV1 ovarian 62.6% | OVCAR-3 ovarian 60.5% | HS 578T breast 15.9% | NCI/ADR-RES ovarian 95.8%

Nc1nc2ccccc2c2c(=O)c3cc(F)ccc3sc12
inactive: SR leukemia 101% | OVCAR-8 ovarian 106% | OVCAR-5 ovarian 102% | OVCAR-4 ovarian 101% | SK-OV-3 ovarian 108% | IGROV1 ovarian 103% | OVCAR-3 ovarian 113% | HS 578T breast 101% | NCI/ADR-RES ovarian 97.5%

COc1ccc(/C=C(/C#N)n2nnc3cccc(F)c32)cc1
inactive: OVCAR-8 ovarian 10.7% | OVCAR-5 ovarian 19.7% | OVCAR-4 ovarian 29.9% | SK-OV-3 ovarian 29% | IGROV1 ovarian 34.4%
active: SR leukemia 7.75% | OVCAR-3 ovarian -18.6% | HS 578T breast -16.4% | NCI/ADR-RES ovarian -29.6%

O=C(O)CCC/C=C\C[C@H]1C=CC(=O)/C1=C/C[C@@H](O)CCc1cccc(C(F)(F)F)c1
active: SR leukemia -7.7% | OVCAR-5 ovarian 8.7% | OVCAR-3 ovarian -36.1% | NCI/ADR-RES ovarian 5.22%
inactive: OVCAR-8 ovarian 10.3% | OVCAR-4 ovarian 32.8% | SK-OV-3 ovarian 44.3%

c1ccc(OCc2nnc(-c3ccc(Oc4ccccc4)cc3)o2)cc1
inactive: SR leukemia 85.8% | OVCAR-8 ovarian 99.1% | OVCAR-5 ovarian 104% | OVCAR-4 ovarian 98.7% | SK-OV-3 ovarian 96.9% | OVCAR-3 ovarian 98.3% | HS 578T breast 99% | NCI/ADR-RES ovarian 96.9%

CN1C(=O)CNC(=O)[C@H](NC(=O)c2nc3ccccc3cc2O)CSSC[C@H]1C(=O)NCCCc1nc2ccccc2cc1O
inactive: OVCAR-8 ovarian 86.2% | OVCAR-5 ovarian 121% | OVCAR-4 ovarian 96% | SK-OV-3 ovarian 113% | HS 578T breast 90.7% | NCI/ADR-RES ovarian 102%
active: SR leukemia -46.3% | OVCAR-3 ovarian 9.86%

O=C(Nc1c2ccccc2nc2ccccc12)c1ccccc1CN1C(=O)c2ccccc2C1=O
inactive: SR leukemia 30.5% | OVCAR-8 ovarian 31.3% | OVCAR-5 ovarian 40.1% | OVCAR-4 ovarian 44.8% | SK-OV-3 ovarian 35.6% | IGROV1 ovarian 21.4% | OVCAR-3 ovarian 34.1% | NCI/ADR-RES ovarian 29.3%

COC1=C(C)C(=O)c2c(c(CCCl)c3n2CCC3OC(C)=O)C1=O (stereo unspecified)
inactive: OVCAR-8 ovarian 10.2% | OVCAR-4 ovarian 72%
active: SR leukemia 1.94% | OVCAR-5 ovarian 4.93% | SK-OV-3 ovarian -21.6% | OVCAR-3 ovarian -23.3% | HS 578T breast -22.9% | NCI/ADR-RES ovarian 8.95%

Cc1ccc2c(n1)C(=O)C(Cl)=C(Nc1ccccc1C(C)C)C2=O
active: OVCAR-3 ovarian -3.79%
inactive: SR leukemia 33.4% | OVCAR-8 ovarian 67.5% | OVCAR-5 ovarian 85.9% | OVCAR-4 ovarian 28.4% | SK-OV-3 ovarian 79.7% | IGROV1 ovarian 63.9% | HS 578T breast 100% | NCI/ADR-RES ovarian 85.8%

COC1=C(C)C(=O)c2c(c(CCCl)c3n2CCC3O)C1=O (stereo unspecified)
inactive: OVCAR-8 ovarian 12.1% | OVCAR-5 ovarian 10.4% | OVCAR-4 ovarian 79.1%
active: SR leukemia 7.38% | SK-OV-3 ovarian -9.52% | OVCAR-3 ovarian 0.645% | HS 578T breast -6.16% | NCI/ADR-RES ovarian 6.59%

CC(C)OC(=O)Nc1ccc(-c2nc(-c3cccc(OCCN4CCOCC4)c3)c(-c3ccnc(Br)c3)[nH]2)cc1
inactive: OVCAR-8 ovarian 38.9% | OVCAR-5 ovarian 55.6% | OVCAR-4 ovarian 54% | SK-OV-3 ovarian 12.2% | IGROV1 ovarian 45.7% | OVCAR-3 ovarian 45.1% | NCI/ADR-RES ovarian 57.1%
active: SR leukemia -14.6% | HS 578T breast -33%

COc1ccc(-c2csc(NC(=O)N3CCN(c4cc5c(cc4F)c(=O)c(C(=O)O)cn5C4CC4)CC3)n2)cc1
inactive: SR leukemia 15.4% | OVCAR-5 ovarian 25.5% | OVCAR-4 ovarian 18.4% | HS 578T breast 28.8% | NCI/ADR-RES ovarian 57.5%
active: OVCAR-8 ovarian 3.75% | SK-OV-3 ovarian -8.98% | OVCAR-3 ovarian -3.32%

N#CC1=C(N)Oc2c(sc3c(Br)cccc23)C1c1ccc(Br)cc1 (stereo unspecified)
active: SR leukemia 4.23% | OVCAR-3 ovarian -8.57% | NCI/ADR-RES ovarian 2.32%
inactive: OVCAR-8 ovarian 36.1% | OVCAR-5 ovarian 56.3% | OVCAR-4 ovarian 48.9% | SK-OV-3 ovarian 36% | HS 578T breast 14.1%

COc1ccc(-c2cc(-c3ccc(Cl)cc3)c(C#N)c(=O)n2CCCCCC(=O)Nc2ccccc2N)cc1
inactive: OVCAR-8 ovarian 29.8% | OVCAR-5 ovarian 52.2% | OVCAR-4 ovarian 54.7% | SK-OV-3 ovarian 63.6% | IGROV1 ovarian 37.6% | OVCAR-3 ovarian 58.3% | NCI/ADR-RES ovarian 33.3%
active: SR leukemia -1.58%

CN1CCN(Cc2ccc(NC(=O)c3ccc(C(C)(C)C)c(C#Cc4cnc5cccnn45)c3)cc2C(F)(F)F)CC1
inactive: OVCAR-4 ovarian 15%
active: SR leukemia -49.7% | OVCAR-8 ovarian -30.4% | OVCAR-5 ovarian -25.4% | SK-OV-3 ovarian -56.6% | OVCAR-3 ovarian -68.5% | HS 578T breast -24.8% | NCI/ADR-RES ovarian -43.5%

Clc1ccc2c(c1)N(CCCN1CCCC1)c1ccccc1S2
active: SR leukemia -30.1%
inactive: OVCAR-8 ovarian 77.1% | OVCAR-5 ovarian 53.8% | OVCAR-4 ovarian 53.6% | SK-OV-3 ovarian 37.2% | OVCAR-3 ovarian 44% | HS 578T breast 42.6% | NCI/ADR-RES ovarian 35.8%

CCN(CC)CCNC(=O)c1cn2ncnc(Oc3ccc(NC(=O)Nc4ccc(Cl)c(C(F)(F)F)c4)cc3)c2c1C
active: SR leukemia -56.4% | OVCAR-8 ovarian -42.5% | OVCAR-5 ovarian -62.7% | OVCAR-4 ovarian -8.97% | SK-OV-3 ovarian -85.9% | IGROV1 ovarian -53.1% | OVCAR-3 ovarian -70.9%
inactive: NCI/ADR-RES ovarian 61%

C=CCc1cc(C)ccc1NC(C(=O)NCC(=O)OC)c1ccccc1 (stereo unspecified)
inactive: SR leukemia 95% | OVCAR-8 ovarian 100% | OVCAR-5 ovarian 86.7% | OVCAR-4 ovarian 105% | SK-OV-3 ovarian 91.2% | OVCAR-3 ovarian 105% | HS 578T breast 106% | NCI/ADR-RES ovarian 92.7%

CNCCCNc1nc2ccccc2c2c(=O)c3cc(OC)ccc3sc12
active: SR leukemia -30.2%
inactive: OVCAR-8 ovarian 72.7% | OVCAR-5 ovarian 92.2% | OVCAR-4 ovarian 61.2% | SK-OV-3 ovarian 84.9% | IGROV1 ovarian 68.1% | OVCAR-3 ovarian 75.7% | NCI/ADR-RES ovarian 80.6%

CC1=C(SCCC(=O)OC(C[Se]C2=C(C)C(=O)c3ccccc3C2=O)C(=O)NC(C)(C)C)C(=O)c2ccccc2C1=O (stereo unspecified)
active: OVCAR-8 ovarian -79.4% | OVCAR-5 ovarian -68.9% | OVCAR-4 ovarian -91.5% | SK-OV-3 ovarian -100% | IGROV1 ovarian -27.9% | OVCAR-3 ovarian -97.6% | HS 578T breast -21.3% | NCI/ADR-RES ovarian -68.6%
inactive: SR leukemia 18.7%

CC1Cc2c(ncn3c(-c4ccc(F)cc4)nnc23)N(C)c2ccccc21 (stereo unspecified)
active: OVCAR-4 ovarian -66.2% | OVCAR-3 ovarian 6.26%
inactive: SR leukemia 25% | OVCAR-8 ovarian 57.1% | OVCAR-5 ovarian 78% | SK-OV-3 ovarian 76.3% | HS 578T breast 26.1% | NCI/ADR-RES ovarian 41%

COC(=O)CCC/C=C\C[C@H]1C=CC(=O)/C1=C/C[C@@H](O)CCc1cccc(C(F)(F)F)c1
inactive: OVCAR-4 ovarian 20% | SK-OV-3 ovarian 24.6%
active: SR leukemia -15.3% | OVCAR-8 ovarian 8.44% | OVCAR-5 ovarian -26.6% | OVCAR-3 ovarian -62.5% | NCI/ADR-RES ovarian 9.64%

O=C(O)c1cn(C2CC2)c2cc(N3CCN(C(=O)Nc4nc(-c5ccc(Cl)cc5)cs4)CC3)c(F)cc2c1=O
inactive: SR leukemia 11.2% | OVCAR-5 ovarian 27.5% | OVCAR-4 ovarian 23.7% | HS 578T breast 35.5% | NCI/ADR-RES ovarian 38.1%
active: OVCAR-8 ovarian 7.37% | SK-OV-3 ovarian -2.39% | OVCAR-3 ovarian 5.86%
